# Reference: PubChem BioAssay
# Active and inactive are the calls of the source. Unless noted, the rule behind the calls is not given here.
# Tests used:
# [1] = system: XIP peptide (Xip251-270) binding; experiment: XIP fragment 251-270 binding compounds – biochemical, small-molecule microarray, fluorescence 635/667 nm, 0.1 µg/mL protein, primary screen (AID 1182); conditions: fluorescent protein binding, 635 nm, higher = more signal, called active from +8 up or from −8 down
# XIP peptide (Xip251-270) = experiment: compounds binding XIP fragment 251-270 – biochemical, small-molecule microarray, fluorescence 635/667 nm, 0.5 µg/mL protein, primary screen (AID 1183); conditions: fluorescence 635 nm, higher = more signal
# [2] = blood-stage malaria parasite viability loss – strain 3D7, DAPI fluorescence, 100 nL, primary screen (AID 1184);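 note: parasites grown inside human red blood cells in medium with human serum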; conditions: P. falciparum 3D7 growth, 3 d, higher = more signal
# [3] = molecular target: Homeobox protein Hox-A13 (Mus musculus) (UniProt Q62424); experiment: disruptors of Hoxa13 oligonucleotide interaction – biochemical, fluorescence polarization, labeled oligonucleotide, primary screen (AID 1185); conditions: Hoxa13:DNA binding, 15 min, higher = more signal, called active from +8 up or from −8 down
# [4] = blockers of DNA damage checkpoint Chk1 activation – imaging, HeLa, hydroxyurea, phospho-Chk1 antibody, percent positive cells, primary screen (AID 1186); conditions: hydroxyurea-induced phospho-Chk1 immunofluorescence imaging, higher = more signal
# [5] = blockers of DNA damage checkpoint Chk1 activation – imaging, HeLa, hydroxyurea, phospho-Chk1 nuclear intensity, primary screen (AID 1187); conditions: hydroxyurea-induced phospho-Chk1 immunofluorescence imaging, higher = more signal
# Chain of Homeobox protein Hox-A13 (Mus musculus) (Q62424 whole entry, looked up): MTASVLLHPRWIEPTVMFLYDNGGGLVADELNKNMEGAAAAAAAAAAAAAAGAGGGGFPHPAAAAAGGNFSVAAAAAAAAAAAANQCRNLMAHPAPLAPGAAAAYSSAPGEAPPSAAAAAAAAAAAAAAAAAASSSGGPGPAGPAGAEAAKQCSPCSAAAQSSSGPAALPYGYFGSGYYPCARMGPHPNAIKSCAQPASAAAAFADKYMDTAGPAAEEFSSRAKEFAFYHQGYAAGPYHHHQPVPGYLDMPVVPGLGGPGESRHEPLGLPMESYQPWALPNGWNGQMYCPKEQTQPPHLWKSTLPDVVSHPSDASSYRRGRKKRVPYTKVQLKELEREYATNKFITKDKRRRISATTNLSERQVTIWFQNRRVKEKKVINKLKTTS
Structure (SMILES),composite z-score [1],composite z-score (XIP peptide (Xip251-270)),z-score [2],z-score [3],z-score [4],z-score [5]
CCN(CC)c1ccc(N2CC=CC34O[C@@H]5/C=C\CCCOC(=O)C5[C@H]3C(=O)N(CCCCCCO)[C@@H]4C2=O)cc1 (stereo not given in full),1.51 (inactive),0.897,-0.789,-5.09 (inactive),-0.0771 (inactive),1.02 (inactive)
CN(C)CCCCNC(=O)[C@H]1C[C@H]2C(=O)N[C@@H](CCCC[N+](C)(C)C)C(=O)N2[C@H]1c1cccc(OCCO)c1,1.42 (inactive),0.689,-0.0344,-3.83 (inactive),-0.0589 (inactive),-0.216 (inactive)
CN1C(=O)C2C=CC(C(O)c3cccc4ccccc34)N(NC(=O)OC(C)(C)C)C2C1=O (stereo not given),0.704 (inactive),0.586,0.99,-3.88 (inactive),0.326 (inactive),-0.397 (inactive)
C=C(/C(=C/C[C@@H](OC(=O)c1ccncc1)c1cccc(OCCO)c1)c1cc(C(=O)OC)ccc1OC)C(C)C,0.577 (inactive),0.723,-3.13,-3.8 (inactive),-0.185 (inactive),-0.235 (inactive)
CO[C@H]1O[C@H](CO)[C@@H](OC(=O)c2ccc(Br)cc2)[C@@H]2OC(=O)[C@H](Cc3cccc(Br)c3)C/C=C/C[C@@H](Cc3cccc(Br)c3)C(=O)O[C@@H]12,1.69 (inactive),0.675,-0.706,-2.82 (inactive),0.373 (inactive),0.574 (inactive)
COc1ccc([Si](C)(C)[C@H]2[C@H](CCn3cc(CCO)nn3)O[C@@]3(C(=O)N(Cc4cccc(N5C(=O)c6cccc7cccc5c67)c4)c4ccccc43)[C@@H]2C)cc1,0.979 (inactive),0.697,-2.55,-2.56 (inactive),-0.854 (inactive),0.0226 (inactive)
CN1C(=O)C2C=CC(C(O)C3CCCCC3)N(N(c3ccccc3)c3ccccc3)C2C1=O (stereo not given),-0.119 (inactive),0.63,0.721,-4.01 (inactive),0.74 (inactive),-0.024 (inactive)
COc1ccccc1CN1C(=O)c2ccccc2[C@@]2(Cc3ccccc3N(C3CC3)C2=O)[C@@H]1c1ccc(CO)cc1,-0.0699 (inactive),0.53,0.35,-2.14 (inactive),0.315 (inactive),0.491 (inactive)
COc1cc(C(O)C2C=CC3C(=O)N(C)C(=O)C3N2NC(=O)OC(C)(C)C)cc(OC)c1OC (stereo not given),1.56 (inactive),0.157,-0.361,-1.27 (inactive),0.873 (inactive),0.571 (inactive)
COc1ccc([Si](C)(C)[C@@H]2[C@@H](CCO)O[C@]3(C(=O)N(Cc4ccccc4)c4ccc(N5C(=O)COc6ccccc65)cc43)[C@H]2C)cc1,-0.234 (inactive),0.667,-2.82,-1.89 (inactive),-1.26 (inactive),-1.47 (inactive)
CCCNC(=O)[C@@]1(Sc2ccc(C)cc2)CC(=O)N(Cc2ccccc2)[C@@H]1c1ccc(CO)cc1I,0.334 (inactive),0.889,0.179,-2.54 (inactive),0.264 (inactive),0.372 (inactive)
CCCC=C(CCC)[C@@H](NS(=O)(=O)c1ccccc1)c1ccc(C(F)(F)F)cc1,-0.363 (inactive),0.528,0.118,-1.19 (inactive),-0.147 (inactive),-0.423 (inactive)
C=C(C(=O)CC[C@H](OC(=O)c1cccnc1)c1ccc(OCCO)cc1)C(C)C,0.538 (inactive),0.551,-2.02,-4.81 (inactive),0.387 (inactive),0.05 (inactive)
O=C1NC(=O)C2C1C=CC(C(O)c1ccc(-c3ccccc3)s1)N2Nc1ccccn1 (stereo not given),1.05 (inactive),0.212,-0.169,-3.88 (inactive),0.773 (inactive),-0.264 (inactive)
COc1cc2c(cc1OC)CN(C(=O)[C@@H]1[C@H]3C(=O)O[C@H](c4ccccc4)[C@H](c4ccccc4)N3[C@H](c3ccc(OCCO)cc3)[C@@]13C(=O)Nc1ccc(C#CCCO)cc13)CC2,1.17 (inactive),0.75,-2.12,3.49 (inactive),0.0699 (inactive),0.595 (inactive)
CC1=C2[C@@H](CCc3ccccc3)OB(O)C[C@@H]2[C@@H]2C(=O)C=CC(=O)[C@@H]2C1,-0.387 (inactive),0.403,-1.15,-6.24 (inactive),1.15 (inactive),1.1 (inactive)
C#CCOC(=O)N[C@H](C=CCCCC)c1ccccc1,0.0811 (inactive),-0.632,-0.817,-3.62 (inactive),0.163 (inactive),0.195 (inactive)
CCOc1cc(C(O)C2C=CC3C(=O)NC(=O)C3N2Nc2ccccn2)ccc1O (stereo not given),0.113 (inactive),0.0151,-0.296,-0.998 (inactive),0.861 (inactive),0.746 (inactive)

Structure (SMILES),composite z-score [1],composite z-score (XIP peptide (Xip251-270)),z-score [2],z-score [3],z-score [4],z-score [5]
O=C1N(Cc2ccccc2)c2ccccc2[C@H]2OC(c3ccc(OCCCO)cc3)=N[C@@]12CCS(=O)(=O)c1ccccc1,0.0535 (inactive),0.371,-2.56,-1.54 (inactive),-0.103 (inactive),-0.0726 (inactive)
O=C1O[C@@H](c2ccccc2)[C@@H](c2ccccc2)N2[C@@H](c3ccc(O)cc3)[C@]3(C(=O)Nc4ccc(C#CC5(O)CCCCCC5)cc43)[C@@H](C(=O)N3CCN(c4ncccn4)CC3)[C@H]12,0.328 (inactive),0.559,-2.02,-1.72 (inactive),-0.206 (inactive),-0.624 (inactive)
COC(=O)[C@@]1(Cc2ccccc2)[C@H]2c3cc(C(=O)N4CCCC4)n(CCO)c3C[C@H]2CN1C(=O)c1ccccc1,1.06 (inactive),0.824,-1.29,-0.89 (inactive),-0.536 (inactive),-0.0989 (inactive)
CN(C)C(=O)[C@@]1(CCS(=O)(=O)c2ccccc2)N=C(c2ccc(OCCCO)cc2)O[C@H]1c1ccccc1CN=[N+]=[N-],1.41 (inactive),0.653,-2.48,-5.32 (inactive),-0.359 (inactive),-0.243 (inactive)
CC(C)C(CO)N1C(=O)[C@@H]2[C@H]3C(=O)OCC=C[C@H]3OC23C=CCN(CCN2CCOCC2)C(=O)[C@@H]13 (stereo not given in full),0.708 (inactive),0.3,-0.0296,-4.54 (inactive),0.318 (inactive),0.436 (inactive)
C=CCOc1ccc([C@@H]2CC=C(C(=O)OCC)[C@H](c3cccc(Br)c3)N2S(=O)(=O)c2ccc(C)cc2)cc1,-0.355 (inactive),-0.498,-1.94,0.422 (inactive),-0.0778 (inactive),0.295 (inactive)
COc1ccc(C#Cc2ccc3c(c2)[C@]2(C(=O)N3)[C@H](c3ccc(OCCO)cc3)N3[C@H](c4ccccc4)[C@H](c4ccccc4)OC(=O)[C@H]3[C@@H]2C(=O)N2CCN(c3ncccn3)CC2)cc1,-0.138 (inactive),0.0154,-1.31,1.1 (inactive),-0.246 (inactive),-0.0676 (inactive)
NCCCCCCNC(=O)[C@H]1C[C@H]2C(=O)N3CCC[C@H]3C(=O)N2[C@H]1c1ccc(O)cc1,-0.118 (inactive),0.451,0.0311,-2.4 (inactive),-0.0342 (inactive),0.0369 (inactive)
C=C(COC)C(=O)CC[C@H](OC(=O)c1ccccc1-c1ccccc1C(=O)O)c1ccc(OCCO)cc1,0.0817 (inactive),0.264,-1.84,-5.78 (inactive),-0.33 (inactive),-0.537 (inactive)
C=CCC(OC(C)=O)[C@@H]1[C@@H](N(Cc2cccc3ccccc23)C(=O)Cc2ccc(F)cc2)c2cc(OCCCO)ccc2N1C(=O)Cc1ccc(OC)cc1 (stereo not given in full),-0.51 (inactive),-0.189,-1.64,-0.902 (inactive),-0.0456 (inactive),-0.301 (inactive)
C=C(CCCC)/C(=C/C[C@H](OC(=O)c1ccncc1)c1ccc(CO)o1)c1cc(C(=O)OC)ccc1OC,0.948 (inactive),0.71,-0.138,-5.29 (inactive),-0.52 (inactive),-1.02 (inactive)
C[N+](C)(C)CCCC[C@@H]1NC(=O)[C@@H]2C[C@H](C(=O)O)[C@H](c3cccc(OCCO)c3)N2C1=O,1.36 (inactive),0.246,-0.0179,-3.69 (inactive),0.153 (inactive),0.16 (inactive)
CC(C)CCC[C@@H](C)[C@H]1CC[C@@]2(C)C3=C(CC[C@]12C)[C@@]1(C)CC[C@H](OC(=O)c2ccc(N)cc2)C(C)(C)C1CC3 (stereo not given in full),0.141 (inactive),0.132,0.0753,-1.09 (inactive),-0.516 (inactive),-0.736 (inactive)
COC(=O)[C@@]1(Cc2ccccc2)[C@H]2c3cc(C(=O)N4CCCC4)n(Cc4ccccc4)c3C[C@H]2CN1C(=O)c1ccccc1,3.1 (inactive),-0.179,-1.12,-4.13 (inactive),0.234 (inactive),0.167 (inactive)
[N-]=[N+]=NCc1ccccc1C[C@@]1(C(=O)NCCN2CCOCC2)N=C(c2ccc(OCCCO)cc2)O[C@@H]1c1ccccc1CN=[N+]=[N-],0.607 (inactive),0.743,-2.22,-11.2 (active),0.243 (inactive),0.693 (inactive)
COCCCNC(=O)[C@]1(CCS(=O)(=O)c2ccccc2)N=C(c2ccc(OCCCO)cc2)O[C@@H]1c1ccccc1,1.47 (inactive),0.919,-2.13,-4.72 (inactive),-0.369 (inactive),-0.42 (inactive)
COC(=O)[C@H]1N=C(c2ccc(OCCCO)cc2)O[C@H]1c1ccccc1CN=[N+]=[N-],0.262 (inactive),0.62,-1.79,-1.53 (inactive),0.0721 (inactive),0.328 (inactive)
